Consider 104 compounds from PubChem BioAssay AID686978 (National Center for Advancing Translational Sciences (NCATS), 2013).

“And” between values parts separate entries of the source, which are not always exact repeats. Identical values can stand only once. In all, about 420,000 compounds went through this assay and about 64,000 (15%) were called active. Not shown: some 27% with an inconclusive outcome. These entries were drawn from the full list. Where a call stands in place of a potency, no number is given. Values without a mark were called inactive. Calls follow the shape of the dose curve; as a rule, active = well fitted inhibition curve with a large enough effect; inconclusive = small, poorly fitted or top-dose-only effect; inactive = flat fitted curve, though single readings scatter.
Potency is read from the fitted curve at half-maximal effect.

The assay is described as follows: qHTS for Inhibitors of human tyrosyl-DNA phosphodiesterase 1 (TDP1): qHTS in cells in absence of CPT. Also: nearly all actives have a fitted effect of over 55% in size. The note with it: DT40 Tdp1-/- hTDP1 cells, no CPT, ATP luminescence, 48 h; activity change, negative = growth inhibition: at 46.2 µM (top of the series). An outline of the steps: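 Growth of hTDP1-complemented DT40 Tdp1-knockout cells is measured by ATP luminescence after at least 48 hr compound exposure at 37 °C, with DMSO substituting for the 20 nM CPT used in the parallel screen.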
(Quantitative high-throughput screening tests each substance at several concentrations.)
Consider `O=C(NCCO)C(=O)NCC(c1ccc2c(c1)OCO2)N1CCN(c2ccc(F)cc2)CC1` (centres undefined), for which the Potency entry was “inactive”.

In the case of `C/C(=N/NC(=O)CCc1ccccc1)c1ccco1`, the Potency entry is “inactive”.

Take `CCOC(=O)c1cnc2nc(SCc3ccccc3Cl)[nH]n2c1=O`: the Potency entry is “inactive”.

As to `NC(=O)C1CCN(C(=O)c2cc(S(=O)(=O)N3CCN(c4ccccc4)CC3)ccc2Cl)CC1`, the Potency is 6.51 µM (active).

Regarding `CC(=O)c1cccc(NC(=O)c2ccncc2)c1`, the Potency result was “inactive”.

As for `COc1ccc(CC(=O)OC(C)C(=O)Nc2ccc(S(N)(=O)=O)cc2)cc1` (centres undefined), the Potency entry is “inactive”.

`Cc1nnc(SCc2cc(=O)[nH]c(N3CCN(Cc4ccccc4)CC3)n2)s1`: the Potency entry was “inactive”.

`C=CCOc1ccccc1/C=N/NC(=O)Cc1ccccc1`: the Potency result is “inactive”.

Regarding `COc1cc2[nH]c(=O)n(CCC(=O)NC3CCN(Cc4ccccc4)CC3)c(=O)c2cc1OC`, the Potency result was “inactive”.

On to `Cc1oc2c(C)c3oc(=O)c(CC(=O)N[C@@H](CC(C)C)C(=O)N[C@@H](Cc4ccccc4)C(=O)O)c(C)c3cc2c1C`, for which the Potency result is “inactive”.

`COC(=O)Cn1c2ccc(C)cc2c2nc(C)sc21`: the Potency entry is “inactive”.

`CCCC(C)c1nnc(NC(=O)C2CC(=O)N(c3ccc(OCC)cc3)C2)s1` (centres undefined): the Potency result was “inactive”.

`Cc1ccc(NC(=O)CSc2nc3c([nH]c4ccccc43)c(=O)n2-c2ccccc2)cc1Cl`: the Potency is 23.1 µM (active).

`CCc1nc(Nc2ccc(NC(C)=O)cc2)c2oc3ccccc3c2n1`: the Potency entry is “inactive”.

For `O=C1NC(O)CCN1C1CC(O)C(CO)O1` (centres undefined), the Potency entry was “inactive”.

On to `O=C(C1=C[C@H](c2ccc(C(F)(F)F)cc2)C[C@H](OCc2ccc(CO)cc2)O1)N1CCN(Cc2ccccc2)CC1`, for which the Potency is 13 µM (active).

Consider `COCCNC(=O)c1cc(-c2cccc(Cl)c2)on1`, for which the Potency entry was “inactive”.

As for `CCOCCCNC(=O)C(NC(=O)c1ccc(=O)[nH]c1)c1ccc(Cl)cc1` (centres undefined), the Potency result is “inactive”.

In the case of `Cc1ccc(S(=O)(=O)N(CC(O)CN2CCCCC2)c2cccc([N+](=O)[O-])c2)cc1` (centres undefined), the Potency result is “inactive”.

For `COc1ccc(/C=N/Nc2nc3ccccc3c(=O)[nH]2)cc1`, the Potency result is “inactive”.

As to `CN1CCN(c2ncncc2-c2ccc(C(=O)N(C)C)cc2)CC1`, the Potency result is “inactive”.

As for `Cc1cc(NS(=O)(=O)c2ccccc2)no1`, the Potency entry is “inactive”.

As for `COc1cccc(/C=N/NC(=O)C(=O)N2CCCC2)c1`, the Potency entry was “inactive”.

With `CCN(CC)CCn1c(N)c(S(=O)(=O)c2ccccc2)c2nc3ccccc3nc21`, the Potency is 18.4 µM (active).

Consider `Cc1cccc(NC(=O)C2CCN(S(=O)(=O)c3c(C)noc3/C=C/c3ccco3)CC2)c1`, for which the Potency was 20.6 µM (active).

For `CCOC(=O)N1CCN(C(=O)C(C)NC(=O)c2ccco2)CC1` (centres undefined), the Potency entry was “inactive”.

Take `COc1cc2ccccc2cc1C(=O)N(CCN(C)C)c1nc2c(F)cccc2s1`: the Potency entry is “inactive”.

On to `COc1ccc(OCC(=O)Nc2nnc(-c3ccco3)s2)cc1`, for which the Potency entry is “inactive”.

In the case of `CC(OC(=O)/C=C/c1ccccc1)C(=O)NC1CCCCC1C` (centres undefined), the Potency entry is “inactive”.

Turning to `COc1ccccc1CNC(=O)COn1nnc2ccc(S(=O)(=O)N3CCOCC3)cc21`, the Potency entry is “inactive”.

Consider `CC(C)(C)NC(=O)NC(=O)COC(=O)C1(C)CC1(Cl)Cl` (centres undefined), for which the Potency result was “inactive”.

Take `CCOC(=O)c1sc(NC(=O)CSc2n[nH]c(CC)n2)nc1C`: the Potency entry was “inactive”.

Turning to `O=C(CN1C(=O)NC2(CCCCC2)C1=O)NCCc1c[nH]c2ccccc12`, the Potency entry is “inactive”.

In the case of `Cc1nc2nc(SCC(=O)c3ccccc3)[nH]c2cc1Br`, the Potency entry is “inactive”.

On to `Cn1c(=O)c2c(SCC(=O)NCC3CCCO3)nc(-c3ccccc3F)nc2n(C)c1=O` (centres undefined), for which the Potency result is “inactive”.

On to `CCCCn1nnnc1C(c1cccc(OC)c1OC)N1CCN(C/C=C/c2ccccc2)CC1` (centres undefined), for which the Potency was 20.6 µM (active).

As for `COC(=O)CCCC1=CC2=CC(=O)C(C)(OC(=O)c3cccs3)C(=O)C2=CN1c1cccc(C#N)c1` (centres undefined), the Potency entry is “inactive”.

For the compound `COc1ccc(Cl)cc1C=CC=Nc1ccc(S(N)(=O)=O)cc1`, the Potency is 16.4 µM (active).

For the compound `CCOC(=O)Nc1sc(C(=O)N(C)C)c(C)c1C(=O)OCC`, the Potency result was “inactive”.

In the case of `O=c1c2c(-c3ccccc3)ccnc2[nH]n1-c1ccccc1`, the Potency entry is “inactive”.

Regarding `COc1ccccc1CNS(=O)(=O)CC12CCC(CC1=O)C2(C)C` (centres undefined), the Potency entry is “inactive”.

In the case of `O=C(NCCCNC(=O)c1ccccc1Cl)c1cnccn1`, the Potency entry was “inactive”.

Take `COCCCNC(NC(=O)c1ccc(OC)cc1)C(Cl)(Cl)Cl` (centres undefined): the Potency entry was “inactive”.

Regarding `Brc1ccc(-c2nnc(-c3ccccc3)o2)o1`, the Potency entry was “inactive”.

In the case of `COc1cccc(NC(=O)C(C)Oc2ccccc2)c1` (centres undefined), the Potency entry was “inactive”.

Take `CCn1c(SCC(=O)NNC(=O)c2ccc(OC)cc2)nnc1C(C)C`: the Potency was 20.6 µM (active).

`COc1ccc(CCNS(=O)(=O)c2cccc([N+](=O)[O-])c2)cc1`: the Potency result was “inactive”.

Consider `CSc1ncnc2c1ncn2CCCNCC(C)c1ccccc1` (centres undefined), for which the Potency result was “inactive”.

With `Cc1ccc(C(=O)/C=C/c2c(C)nn(-c3ccccc3)c2Cl)cc1`, the Potency was 20.6 µM (active).

On to `COc1ccc(C2CC(=O)NC(=O)C2)cc1`, for which the Potency result is “inactive”.

On to `C=C1C=C(C(F)F)n2ncc(C(=O)NCCc3ccccc3OC)c2N1`, for which the Potency is 17.8 µM (active).

For `COC(=O)c1c(NC(=O)c2c(Cl)cnn2C)sc(C)c1C`, the Potency result is “inactive”.

Regarding `CCCn1c(NCc2ccc(N(CC)CC)cc2)nc2ccccc21`, the Potency was 8.2 µM (active).

With `O=P(c1ccc2c(c1)OCCO2)(N1CCOCC1)N1CCOCC1`, the Potency entry is “inactive”.

Take `CCOC(=O)c1cc(C(C)C)sc1NC(=O)COC(=O)c1nccnc1N`: the Potency result is “inactive”.

On to `CC1CCCC(C)N1/N=C/c1ccccc1OC(F)F` (centres undefined), for which the Potency entry was “inactive”.

Turning to `O=C(N[C@H]1CC[C@H](CC(=O)N2CCCCC2)O[C@@H]1CO)c1cccc(F)c1`, the Potency entry is “inactive”.

In the case of `NC1=NN(c2cccc(C(=O)O)c2)C(=O)C1`, the Potency entry was “inactive”.

With `NC(=O)C1CCN(C(=O)c2ccc(C(F)(F)F)cc2)CC1`, the Potency result is “inactive”.

In the case of `C=CCOc1ccc(/C=C2\SC(=S)N(CCC(=O)O)C2=O)cc1`, the Potency result was “inactive”.

In the case of `CCOC(=O)CN1CCC(c2ccccc2)CC1`, the Potency entry was “inactive”.

As to `CC1(C(=O)NCc2ccc(F)c(F)c2)Cc2c(-c3ccc4c(c3)OCO4)ccnc2O1` (centres undefined), the Potency is 2.91 µM (active).

In the case of `COc1ccc(C(=O)NCC(c2ccco2)N2CCc3ccccc32)cc1OC` (centres undefined), the Potency was 16.4 µM (active).

On to `O=C1c2ccccc2C(=O)C1c1ccccc1`, for which the Potency result is “inactive”.

With `C#CCOCCOCCOCCNc1nc(N2CCN(C(=O)[C@H](Cc3ccc(O)cc3)n3cc(C(N)CC(C)C)nn3)CC2)nc(N2CCN(C(=O)[C@H](CCC(=O)O)n3cc(C(N)[C@H](C)CC)nn3)CC2)n1` (some centres undefined), the Potency entry was “inactive”.

`O=C(NCc1ccc(Cl)cc1)c1ccc2c(c1)nnn2C1CCCC1`: the Potency result is “inactive”.

With `COc1ccc(/C=C(\C#N)C(=O)OCC(=O)N(C)C2CCS(=O)(=O)C2)cc1` (centres undefined), the Potency entry was “inactive”.

As to `CC1(C)CC(=O)C2=C(C1)Nc1cc(C(=O)c3ccccc3)ccc1NC2c1ccccn1` (centres undefined), the Potency entry is “inactive”.

In the case of `C/C(Nc1ccc2oc(=O)ccc2c1)=C1/C(=O)CC2[C@@H]1C2(C)C` (some centres undefined), the activity change, negative = growth inhibition was -12.6% [at 9.04 µM].

`Cn1ncc(Br)c1C(=O)NC1CCCC1`: the Potency result was “inactive”.

Consider `Cc1ccc(C)c(Nc2nnc(-c3ccc(C)c(S(=O)(=O)N4CCCCC4)c3)c3ccccc23)c1`, for which the Potency was 9.2 µM (active).

With `O=C(CSc1nnc(-c2ccco2)n1-c1ccccc1)NCCc1ccccc1`, the Potency result is “inactive”.

Consider `Cc1nnc(SCc2cccc(Cl)c2)n(N)c1=O`, for which the Potency entry was “inactive”.

Regarding `Cc1ccc(S(=O)(=O)/N=C(/Nc2ccccn2)c2ccc(Cl)cc2)cc1`, the Potency result is “inactive”.

Consider `COc1ccc(C(=O)Nc2nncs2)c(OC)c1`, for which the Potency entry was “inactive”.

Take `COC(=O)/C=C/C(=O)NCc1ccco1`: the Potency result was “inactive”.

For `CCCOc1ccc(N2C(=O)CC(N(CCc3ccc(S(N)(=O)=O)cc3)C(C)=O)C2=O)cc1` (centres undefined), the Potency result was “inactive”.

As for `COc1ccc(CN2C3CCCC2CC(NC(=O)c2cccc(F)c2)C3)cc1` (centres undefined), the Potency result is “inactive”.

For the compound `O=C(O)CCCCOn1ccnc1`, the Potency entry was “inactive”.

For the compound `c1ccc2c(Nc3ccncc3)nc(-c3ccoc3)nc2c1`, the Potency is 20.6 µM (active).

With `O=C(c1cnc(Cl)c(Cl)c1)N1CCN(S(=O)(=O)c2ccc(F)cc2)CC1`, the Potency result is “inactive”.

Consider `CCn1nc(C(=O)NNS(=O)(=O)c2cc(/C=C/C(=O)O)cc(OC)c2OC)c2ccccc2c1=O`, for which the Potency entry is “inactive”.

For `O=C(CN1CCC(O)(c2ccccc2)CC1)Nc1ccc2c(c1)OCCO2`, the Potency entry is “inactive”.

As for `Cn1c2c(c(=O)n(C)c1=O)C1c3ccccc3OCC1C(C)(C)O2` (centres undefined), the Potency entry is “inactive”.

Take `O=S(=O)(NC1CC1)c1ccc(F)c(F)c1`: the Potency result is “inactive”.

With `O=C(O)CCSc1nnc(-c2ccccc2)n1-c1ccccc1`, the Potency result was “inactive”.

On to `Cc1nnc(SCC(=O)Nn2cnnc2)s1`, for which the Potency entry is “inactive”.

Consider `COC(=O)c1cnc(Nc2cc(C)ccc2OC)c2ccccc12`, for which the Potency result was “inactive”.

On to `CCN(CC)C(=O)COc1coc(CN2CCN(Cc3ccccc3)CC2)cc1=O`, for which the Potency entry is “inactive”.

`NC(N)=N/N=C/c1ccc(Cl)c([N+](=O)[O-])c1`: the Potency was 10.3 µM (active).

For `CCOc1ccc(CCNC(=O)COC(=O)CCS(=O)(=O)c2ccc(C)cc2)cc1OCC`, the Potency result is “inactive”.

For `Cc1ccc2c(C)nc(N3CCCC(C(=O)NC(C)(C)CO)C3)nc2c1` (centres undefined), the Potency entry is “inactive”.

`CCCc1cc(=O)n2[nH]c(C)c(-c3ccc(Cl)cc3)c2n1`: the Potency is 14.6 µM (active).

As to `O=C1CC(C(=O)O)NC(=S)N1` (centres undefined), the Potency entry is “inactive”.

As to `COCCCNC(=O)C1CCC(CNS(=O)(=O)c2ccc(OC)cc2)CC1` (centres undefined), the Potency result is “inactive”.

With `Cc1cccc(NC(=O)Cn2c(C(F)(F)F)nc3ccccc32)c1C`, the Potency entry was “inactive”.

For the compound `CCOc1cc(CN2CCN(C(=O)CC(C)C)CC2)ccc1OC`, the Potency entry was “inactive”.

With `CC1CCCCN1S(=O)(=O)c1ccc(S(=O)(=O)N(CC(=O)Nc2ccccc2)Cc2cccs2)cc1` (centres undefined), the Potency is 25.9 µM (active).

Consider `COc1cc2ccccc2cc1C(=O)N1CCOCC1`, for which the Potency result was “inactive”.

With `COc1cc2ccccc2cc1C(=O)Nc1ccc(NC(=O)c2cccs2)cc1`, the Potency was 20.6 µM (active).

For the compound `O=c1ccn(Cc2ccccc2Cl)cc1`, the Potency entry is “inactive”.

Take `O=c1[nH]c2ccccc2n2c(-c3ccccc3)nnc12`: the Potency was 18.4 µM (active) and 11.2 µM (active).

Regarding `Cn1c(=O)c2c(SCC(=O)N3CCc4ccccc43)nc(-c3ccc(Cl)cc3)nc2n(C)c1=O`, the Potency entry is “inactive”.

As for `O=C(N/N=C/c1ccc(O)c2ccccc12)c1cccnc1`, the Potency result is “inactive”.
